In PubChem BioAssay AID1117319 (Southern Research Institute, 2015):
Hit rate of the full screen: of about 260,000 compounds, about 1,500 (0.58%) were called active. Another 5% or so got no clear call; they are omitted. These entries were drawn from the full list. Measured potencies and affinities stand elsewhere. Values without a mark were called inactive.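 The calls were made as follows: active = inhibition above a set limit at one or more doses, reproduced on every date tested; inconclusive = results disagree between test dates, or hit never tested in dose response; inactive = the rest.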

molecular target: Virion infectivity factor (Human immunodeficiency virus type 1 group M subtype B (isolate BH10)) + Virion infectivity factor (Human immunodeficiency virus type 1 group M subtype B (isolate BRU/LAI)) + Virion infectivity factor (Human immunodeficiency virus type 1 group M subtype B (isolate PCV12)) + Virion infectivity factor (Human immunodeficiency virus type 1 group M subtype B (isolate HXB2)) + DNA dC->dU-editing enzyme APOBEC-3G (Homo sapiens) (UniProt P69720+P69721+P69722+P69723+Q9HC16); assay: inhibitors of Vif binding to APOBEC3G peptide, primary screen, biochemical, TR-FRET, GST-Vif 1-94, biotin-A3G peptide, dose response retest (AID 1117319); conditions: active compounds read high;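 also: Vif residues 1-94 fused to GST binding biotinylated APOBEC3G peptide 110-148; 0% = full assay without inhibitor and 100% = GST in place of GST-Vif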

Structure (SMILES) | inhibition [%]
CN[C@H]1C[C@H]2c3[nH]c4ccccc4c3CCN2C(=O)[C@H]1[C@H](C)O | -5.11
O=[N+]([O-])c1cc(F)c(N2CCCCC2)cc1N1CCOCC1 | 8.86
N#Cc1cc(N2CCCCC2)c([N+](=O)[O-])cc1C#N | -2.18
CCN(c1ccccc1)S(=O)(=O)c1ccc(Oc2ccccc2)c(N)c1 | 2.08
COc1cccc(C2=NOC(C(=O)NCc3cccs3)C2)c1 (stereo unspecified) | -3.08
COc1ccc(C2=NOC(C(=O)NCc3cccs3)C2)cc1 (stereo unspecified) | -3.82
COc1cc(-n2c(C)nc3ncn(-c4ccccc4)c3c2=O)cc(OC)c1OC | 2.62
CC(=O)Nc1ccc(OCC(O)Cn2cccn2)cc1 (stereo unspecified) | -6.52
CCCN(CC(=O)Nc1ccccc1C)C(=O)C1CCN(C(=O)Nc2ccccc2)CC1 | -0.04
O=C(Oc1ccccc1)c1cccc(N2C(=O)CCC2=O)c1 | -0.79
N#Cc1c(Nc2cccc(F)c2)sc2c(O)cc(=O)[nH]c12 | -5.54
CS(=O)(=O)N(CCc1ccccc1)CC(=O)Nc1ccc2c(c1)OCO2 | 13.8
CCCNS(=O)(=O)c1ccc(CCC(=O)Nc2ccc3c(c2)OCO3)cc1 | 2.82
CS(=O)(=O)N(CC(=O)Nc1ccc2c(c1)OCCO2)Cc1ccccc1 | 24.5
O=C(CCc1ccc(S(=O)(=O)NCCc2ccccc2)cc1)NCc1ccc2c(c1)OCO2 | -2.37
CC1(C)Cc2c(sc3nc(SCC(=O)N4CCOCC4)nc(N)c23)CO1 | 3.98
CSc1nc(C)cc(OCC(=O)n2nc(C)cc2C)n1 | 1.86
CC(=O)Nc1sc2c(c1C(c1ccccc1)N1CCOCC1)CCCC2 (stereo unspecified) | 5.78
CCOC(=O)c1ccc(NC(=O)C(=O)NCc2ccncc2)cc1 | 27
CC(=O)OCCNc1cc(N2CCN(C)CC2)c2noc3c2c1C(=O)c1ccccc1-3 | 3.2
O=[N+]([O-])c1c(NCCO)cc(N2CCC3(CC2)OCCO3)c2nonc12 | -8.02

Structure (SMILES) | inhibition [%]
CCOC(=O)c1coc(C(=O)OCC)c1C(=O)OCC | -10.9
COc1ccc(-c2csc(NC3=NCCCCC3)n2)cc1 | -3.94
O=C1NC(=S)N/C1=C\c1cccc([N+](=O)[O-])c1 | 0.47
O=C1NC(=S)N/C1=C/c1cc([N+](=O)[O-])ccc1O | 0.15
O=C(/C=C\Nc1ccccn1)c1ccccc1 | 1.92
O=C(/C=C\Nc1ccc2c(c1)OCO2)c1ccccn1 | -6.96
O=C(NCc1cccnc1)c1cc2nc(-c3cccs3)cc(C(F)(F)Cl)n2n1 | -9.65
CCCn1c(CNc2ccc(Br)cc2)nc2ccccc21 | -3.54
CCOc1ccc(NCc2nc3ccccc3n2CCOc2ccccc2)cc1 | 11.4
Cn1c(CNc2ccccc2O)nc2ccccc21 | 17.5
COc1ccc(NCc2nc3ccccc3n2CCOc2ccc(C)cc2)cc1 | 8.44
CCOC(=O)n1c(=O)oc2cc(S(=O)(=O)N3CCOCC3)ccc21 | 9.96
COc1ccc(Cc2nnc(SCC(=O)NCc3ccco3)o2)cc1 | 3.47
COc1ccc(-c2nnc(-c3cccs3)o2)cc1OC | 25.2
COc1cc(-c2nnc(-c3cccs3)o2)cc(OC)c1OC | 2.65
Cc1ccc(C(=O)N[C@H](C(=O)OCC(=O)c2ccc[nH]2)C(C)C)cc1 | -7.75
O=C1NC(=S)NC1=Cc1ccc(O)cc1 | 4.35
O=C1NC(=S)NC1=Cc1ccccc1O | -3.79
Cc1ccc2c(c1)/C(=C/c1ccco1)C(=O)N2 | 6.3
O=C1C(=Cc2ccco2)C(=O)c2ccccc21 | -3.58
Cc1ccc(/C(O)=C2/C(=O)C(=O)N(c3ccccn3)C2c2cccc([N+](=O)[O-])c2)cc1 (stereo unspecified) | 1.22

Structure (SMILES) | inhibition [%]
O=C(Nn1cnnc1)c1ccc(Cl)c([N+](=O)[O-])c1 | -7.17
CCN(CC)C(=O)[C@H]1C[C@H](CC(=O)NCc2ccco2)C(=O)N2CCc3c([nH]c4cc(-c5ccco5)ccc34)[C@]12C | -1.87
O=C(O)CCCNC(=O)c1cncc(Br)c1 | -4.15
COc1cc(-c2nnc3n2CCCCC3)cc(OC)c1OC | -1.21
Cc1ccc(NC(=O)C(NC2CCCC2)c2ccccc2)cc1Cl (stereo unspecified) | 21.3
N#C/C(=C/c1ccc(Sc2nc3ccccc3[nH]2)o1)c1cccc(F)c1 | 25.4
N#C/C(=C\c1ccc(Sc2nc3ccccc3[nH]2)o1)c1ccccc1 | 4.57
C=CCN1C(=O)S/C(=C/c2ccc(Sc3nc4ccccc4[nH]3)o2)C1=O | -2.89
O=C1NN(c2ccccc2)C(=O)/C1=C/c1ccc(Sc2ccc(Cl)cc2)o1 | -5.35
CC(C)N=C1NN=C(c2cccs2)C(CC(=O)O)S1 (stereo unspecified) | 1.51
CCOc1ncccc1C(=O)OCC(=O)Nc1c(C)cc(C)cc1C | 2.59
Nc1c(C(=O)Nc2ccccc2)sc2nc3c(c(-c4ccco4)c12)CCC3 | 13.2
Nc1c(C(=O)Nc2ccccc2)sc2nc3c(c(-c4ccco4)c12)CCCC3 | -0.46
COc1cc(/C=C2\CC/C(=C\c3cc(OC)c(OC)c(OC)c3)C2=O)cc(OC)c1OC | 2.04
COc1cc(/C=C2/CC/C(=C/c3ccc(O)c(OC)c3)C2=O)ccc1O | 32.3
COc1ccc(/C=C2\CC/C(=C\c3ccc(OC)c(OC)c3)C2=O)cc1OC | -3.91
COc1cc(/C=C2\CCC/C(=C\c3ccc(O)c(OC)c3)C2=O)ccc1O | 3.35
Cc1cc(C)cc(OCc2ccc(C(=O)O)o2)c1 | 9.08
FC(F)(F)c1ccc(N=Cc2sc(N3CCOCC3)nc2-c2ccccc2)cc1 | 12.3
